Source: PubChem BioAssay
FBW7 act = activators of human E3 ligase FBW7; AlphaScreen FBW7–phospho-cyclin E peptide binding, activator screen; Q969H0; normalized activity (activation), % at 26.1 µM; hit rate 0.13% among 650,000; in the data active means normalized activity above about 1.9%;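 further: purified mutant Fbw7 with reduced substrate affinity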
TEAD-YAP block = TEAD-YAP interaction inhibition; hit rate 1.4% among 640,000; inhibition, % at 9.12 µM; AID 1259422; HEK-TIYL cells, TEAD-Gal4/YAP UAS-luciferase luminescence; in the data active means inhibition above about 32%;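 further: 0% = median of test compound wells and 100% = reference inhibitor wells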
MITF inh = blocks human microphthalmia-associated transcription factor; inhibition, % at 2.6 µM; AID 1259374; O75030; AlphaScreen MITF homodimerization, bead proximity signal; hit rate 0.91% among 650,000; in the data active means inhibition above about 50%;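 further: 0% = vehicle wells with protein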
Target sequence (O75030 whole entry, looked up): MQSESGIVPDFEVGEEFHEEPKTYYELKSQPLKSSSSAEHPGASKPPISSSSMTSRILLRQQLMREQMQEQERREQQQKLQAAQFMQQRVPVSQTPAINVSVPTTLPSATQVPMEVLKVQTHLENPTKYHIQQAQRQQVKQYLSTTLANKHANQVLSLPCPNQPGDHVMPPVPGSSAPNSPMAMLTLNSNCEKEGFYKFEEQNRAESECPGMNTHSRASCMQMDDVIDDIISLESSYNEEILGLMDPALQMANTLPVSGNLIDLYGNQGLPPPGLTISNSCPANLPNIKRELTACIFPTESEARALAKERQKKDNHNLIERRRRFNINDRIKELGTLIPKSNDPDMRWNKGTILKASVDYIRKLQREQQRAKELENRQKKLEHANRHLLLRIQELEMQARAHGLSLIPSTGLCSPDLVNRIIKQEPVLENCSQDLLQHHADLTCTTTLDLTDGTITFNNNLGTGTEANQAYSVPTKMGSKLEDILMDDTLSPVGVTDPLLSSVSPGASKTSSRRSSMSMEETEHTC
GPR151 ag = human GPR151 activation; PathHunter beta-arrestin GPR151 cells, luminescence; activation, % at 11.2 µM; hit rate 1% among 650,000; AID 1508602; in the data active means activation above about 4.9%;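 further: 0% = median of compound wells and 100% = cells with positive control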
GPR151 conf act = human GPR151 activation, confirmation screen; shares compounds with GPR151 ag; GPR151 PathHunter beta-arrestin cells, luminescence, 90 min; % of EA-reagent control over plate median; activation, % at 11.2 µM; 6,700 tested, under 10 active;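 active means mean percent activation across replicates above the confirmation screen cutoff of 4.91%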
GPR119 counter = counter-screen for GPR151 activators: effect on human GPR119; shares compounds with GPR151 ag; GPR119 PathHunter beta-arrestin cells, luminescence, 90 min; 0 = compound-well median, 100 = enzyme-acceptor control; activation, % at 11.2 µM; hit rate 0.3% among 6,700;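 active means mean percent activation in the counterscreen above 29.09%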;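 further: counterscreen on off-target GPR119 to flag nonselective hits from the GPR151 activator screen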
Active calls of the source: *; / = not tested or not shown; ! = a repeat was not active. The list is not random: actives were taken first. Their share in the collection is about 3.5%.

SMILES | FBW7 act | TEAD-YAP block | MITF inh | GPR151 ag | GPR151 conf act | GPR119 counter
COc1ccc(S(=O)(=O)Nc2cccnc2)cc1I | 0.1 | -3.9 | -5.4 | 5.1* | 0.4 | -1.4
CC(=O)Nc1ccc(OCCCNC(=O)C2=NNC(=O)CC2)cc1 | -0.3 | -2.4 | -0.7 | -1.0 | / | /
COc1cccc(C2CC(c3cccs3)=NN2C(=O)CSc2nnc(CNC(=O)Cc3ccccc3)n2-c2ccc(F)cc2)c1OC (stereo unspecified) | 0.0 | 1.8 | 4.5 | -0.9 | / | /
CCOC(=O)c1[nH]c(C)c(C(=O)Nc2c(C)n(C)n(-c3ccccc3)c2=O)c1C | -0.1 | 1.2 | 10.4 | 6.5* | -0.8 | -3.3
O=C1CCC([N+](=O)[O-])C(c2ccc3c(c2)OCO3)N1 (stereo unspecified) | -0.4 | -2.5 | -5.8 | 7.7* | -0.3 | 12.9
CCCCc1ccc(C2=N/C(=C\c3ccc(C)cc3)C(=O)O2)cc1 | -0.1 | -3.9 | -6.0 | -0.3 | / | /
COC(=O)CCS(=O)(=O)c1ccc(Oc2ccc(S(=O)(=O)CCC(=O)OC)cc2)cc1 | -0.1 | 14.1 | 1.1 | 5.7* | 0.8 | -3.0
CN1Cc2cccc(Nc3cc(Nc4cccc5c4C(=O)N(C)C5)c(C(F)(F)F)cn3)c2C1=O | 0.1 | -5.1 | 15.8 | -0.1 | / | /
COC(=O)C(Cc1ccccc1)NC(=O)C(Cc1cnc[nH]1)NC(=O)OCc1ccccc1 (stereo unspecified) | 0.0 | -2.3 | 2.6 | 5.5* | 0.5 | -1.3
Cc1sc(N=C(N)N)nc1-c1ccc2c(c1)CCN2C(=O)C1CCCCC1 | -0.1 | 5.5 | 5.6 | 5.1* | -0.2 | -1.0
Cc1cc(NC(=O)CSc2nc(Cc3cccs3)nc3ccccc23)no1 | 0.4 | 1.5 | 17.6 | 0.8 | / | /
Cc1ccc(C(=O)NC(=S)NNc2nc3ccccc3[nH]2)cc1 | 0.1 | -5.1 | 14.7 | 5.3* | 1.6 | 7.7
CCOC(=O)c1[nH]c(=O)[nH]c1CSc1nc2ccccc2[nH]1 | 0.0 | -0.9 | -15.4 | 10.6* | 0.8 | 5.6
CC(C)CC(NC(=O)CC12CC3CC(CC(C3)C1)C2)C(=O)Nc1nccs1 (stereo unspecified) | -0.2 | 2.3 | 9.3 | 1.2 | / | /
Cc1noc(C)c1-c1nc(N)c2ncn(Cc3ccc(C(F)(F)F)cc3)c2n1 | 0.2 | -14.8 | 12.1 | 5.8* | -1.2 | -9.3
O=C(Nc1ccc2c(c1)C(=O)N(c1ccccc1)C2=O)c1ccc(Br)cc1 | 0.2 | 6.6 | 9.1 | -0.6 | / | /
O=C(CCn1c(=O)oc2ccccc21)N1CCc2c(nc(N3CCCC3)[nH]c2=O)C1 | -0.1 | 6.3 | 9.7 | 5.1* | 0.1 | 3.8
O=C(NCCc1ccc(F)cc1)c1ccc([N+](=O)[O-])cc1Cl | 0.0 | -83.5 | 11.4 | 11.2* | -0.1 | 7.5
CCc1cccc(NC(=O)Cn2cccc2)c1 | -0.1 | -6.9 | 5.0 | 7.6* | 0.6 | -7.3
Cc1cccc(NC(=O)c2ccc(F)c(S(=O)(=O)N3CCCc4ccccc43)c2)c1 | 0.0 | 9.7 | -1.6 | 1.9 | / | /
CSCCCN1C(=O)CCC1CCNCc1ccc(F)cc1 (stereo unspecified) | 0.0 | -1.5 | -10.7 | 0.3 | / | /
Cc1[nH]c2ccccc2c1/C=N/NC(=O)c1cccnc1 | 0.0 | -13.1 | 1.4 | 5.2* | -0.7 | 7.2
CCC(CC)C(=O)Nc1nnc(SCC(=O)Nc2nnc(C)s2)s1 | 0.2 | 1.2 | 4.0 | 4.9* | -0.5 | 5.8
C=CCN1C(=Nc2cccnc2)SCC1(O)c1ccc(C)cc1 (stereo unspecified) | -0.3 | 24.7 | 15.2 | 0.3 | / | /
CN1/C(=C\C=N\NC(=S)Nc2cccnc2)C(C)(C)c2ccccc21 | -0.3 | 28.8 | 2.9 | 7.4* | -0.3 | 2.5
SMILES | FBW7 act | TEAD-YAP block | MITF inh | GPR151 ag | GPR151 conf act | GPR119 counter
CCOC(=O)c1c(C)c(C(=O)NCCc2ccc(OC)c(OC)c2)c(C)n1C | -0.2 | 0.9 | 0.2 | -0.2 | / | /
Cc1cc(Cl)ccc1OC(C)C(=O)NNC(=O)c1ccccc1 (stereo unspecified) | 0.1 | 14.6 | 10.7 | 0.5 | / | /
CCn1c(SCc2nc(-c3cccs3)no2)nnc1-c1ccco1 | 0.0 | -2.7 | -139.1 | 6.9* | -0.1 | 6.9
COc1cccc(CN(C)CCN(C)C)c1O | 0.1 | 0.6 | -0.6 | -1.9 | / | /
Cc1ccc(Oc2cccc(NC(=O)c3cccc4ccccc34)c2)nn1 | 0.1 | 4.4 | 8.7 | 5.6* | 0.1 | -9.7
CCN(CC)CCN(C)Cc1ccccc1C | -0.2 | 2.9 | 9.3 | 5.0* | -0.5 | -0.1
CCOC(=O)c1c(NC(=O)C2(c3ccccc3)CCCC2)sc2c1CC(C)(C)OC2 | -0.1 | -7.2 | 11.0 | 0.0 | / | /
N#Cc1c(NC(=O)c2cc3n(n2)C(C(F)(F)F)CC(c2ccc4c(c2)OCO4)N3)sc2c1CCCC2 (stereo unspecified) | 0.1 | -7.4 | -9.5 | -0.6 | / | /
CSCC(C)N1CCC(CCC(=O)Nc2cccc(C)c2)CC1 (stereo unspecified) | -0.1 | -7.2 | -17.8 | 0.6 | / | /
C=CCNC(=O)c1ccccc1NC(=O)CN(c1cccc(Cl)c1C)S(C)(=O)=O | -0.1 | 2.8 | -3.3 | 5.2* | 0.0 | -4.7
COCCCC1CCN(Cc2nc(-c3ccc(OC)cc3)no2)CC1 | 0.1 | 12.2 | 4.6 | -0.2 | / | /
COc1cc(N=Cc2c(O)n(-c3ccccc3F)c(=S)[nH]c2=O)cc(OC)c1 | -0.1 | 10.2 | 2.4 | 5.4* | -0.8 | -4.9
Cc1ccc(N2C(=O)C(Cl)=C(N3CCCCC3)C2=O)cc1 | 0.3 | 7.0 | -11.6 | 7.5* | -0.6 | -2.3
CCN(CC)c1ccc(C2NC(=O)NC(C)=C2C(=O)OCc2ccc3c(c2)OCO3)cc1 (stereo unspecified) | -0.1 | 17.1 | 9.2 | -0.9 | / | /
c1ccc2c(c1)ncn2CC1CCCCC1 | 0.8 | 2.1 | 13.5 | -0.5 | / | /
COc1cccc(CN2CCC(=O)N(Cc3ccccn3)CC2)c1 | 0.1 | 11.9 | 14.8 | -0.4 | / | /
O=C(Nc1ccc2c3c(cccc13)CC2)c1ccc(-c2ccc(Cl)cc2)o1 | 0.1 | -6.0 | 13.9 | 5.1* | -0.5 | -3.8
O=C(O)c1ccc(N=c2oc3cc(O)ccc3cc2C(=O)Nc2ccccc2)cc1 | 0.1 | -7.6 | 8.2 | -8.3 | / | /
Cc1cccc(-n2ncc3c(N4CCN(c5ccccc5)CC4)ncnc32)c1 | 0.1 | -7.5 | -3.6 | -0.4 | / | /
O=C(c1cccc(OC2CCN(CC3CC=CCC3)CC2)c1)N1CCOCC1 (stereo unspecified) | 0.0 | 4.5 | -1.0 | 0.2 | / | /
Cc1cccc(NCC(=O)N/N=C/c2ccccc2O)c1 | 0.4 | 0.6 | 9.8 | 7.2* | 1.7 | 3.8
O=C(CN1CCC(N2CCCCC2)CC1)Nc1ccc2c(c1)OCCO2 | 0.2 | -6.4 | 7.4 | 2.2 | / | /
CC(=O)NC1=NC(=O)/C(=C/c2ccc(-c3ccc(C)c(Cl)c3)o2)S1 | 0.0 | -1.0 | -6.3 | 5.3* | 0.6 | 7.5
COc1ccnc(Cn2nc3c4c(C)c(C)sc4nc(C(C)C)n3c2=O)c1OC | -0.2 | -7.3 | -12.3 | -0.1 | / | /
COc1ccc(S(=O)(=O)Nc2ccccc2C(=O)NC(C)C)cc1OC | -0.1 | -0.5 | -1.6 | 18.4* | 0.5 | 6.1
Cc1ccc(NCS(=O)(=O)c2ccc(C)cc2)cc1 | -0.1 | -29.9 | -2.0 | -1.4 | / | /
CCc1nc(-n2nc(C)cc2N)c2c3c(sc2n1)CCCC3 | -0.3 | -1.5 | -3.4 | 6.5* | 0.8 | -8.0
Cc1ncsc1CCC(=O)N1CCOc2ccc(C(O)C3CCCCC3)cc2C1 (stereo unspecified) | 0.0 | 3.1 | 7.3 | 0.1 | / | /
NC(=O)c1ccc[n+](CC(=O)Nc2ccccc2OC(F)F)c1 | -0.1 | -3.0 | 4.7 | -0.8 | / | /
COc1cccc(-c2ccc(=O)n(CC(=O)Nc3cccnc3)n2)c1 | 0.0 | 0.0 | 13.1 | -0.8 | / | /
